Assay results reported in PubChem BioAssay (EPA / NIEHS).
Values joined by “and” are separate entries in the source; they are usually repeats but may differ in a detail not shown here. Equal values may be shown once. Records with an inconclusive call do not appear. A structure can be active in one record and inactive in another. Active and inactive are the calls of the source. The calls were made as follows, unless noted: active = hit-call score of the fitted dose curve at least 0.9, where 1 is the maximum; inactive = score below 0.9.

What was measured:
[1] = ATG_RORE_CIS: Attagene CIS-FACTORIAL HepG2 Assay for human RAR-related Orphan Receptor Element (RORE) (AID 2282959); settings: HepG2 Attagene cis-factorial RORE reporter, mRNA; actives raise or lower the signal
Outline: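 Transiently transfected HepG2 reporter cells were treated 24 h. Reporter transcripts were detected by RT-PCR and capillary electrophoresis, with bidirectional fitting against DMSO.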

[2] = ATG_Sox_CIS: Attagene CIS-FACTORIAL HepG2 Assay for human SRY-box transcription factor (SOX) (AID 2282960); settings: HepG2 Attagene cis-factorial SOX reporter, mRNA; actives raise or lower the signal
Outline: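 Gain- or loss-of-signal endpoint, fitted bidirectionally with DMSO as negative control. Based on reporter mRNA from transfected HepG2 cells harvested 24 h post-treatment and quantified via RT-PCR and capillary electrophoresis.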

[3] = target: Transcription factor Sp1 (Homo sapiens) (UniProt P08047); test: ATG_Sp1_CIS: Attagene CIS-FACTORIAL HepG2 Assay for human Specificity Protein 1 (Sp1) (AID 2282961); settings: HepG2 Sp1 cis-reporter transcription, actives raise or lower the signal
Outline: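 Endpoint reflects endogenous Sp1 transcriptional activity, not an exogenous fusion protein: HepG2 cells with transfected cis-regulated reporters, 24 h dosing, RT-PCR/capillary electrophoresis mRNA read-out, DMSO-normalised bidirectional fit.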

[4] = ATG_SREBP_CIS: Attagene CIS-FACTORIAL HepG2 Assay for human Sterol Regulatory Element Binding (SREBP) (AID 2282962); settings: HepG2 Attagene cis-factorial SREBP reporter, mRNA; actives raise or lower the signal
Outline: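 Readout: fluorescent reporter-transcript peaks resolved by capillary electrophoresis after RT-PCR. Cells were human HepG2 carrying transfected cis-promoter reporter constructs, dosed for 24 h. Gain or loss of signal was fitted against DMSO controls.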

[5] = target: Signal transducer and activator of transcription 3 (Homo sapiens) (UniProt P40763); test: ATG_STAT3_CIS: Attagene CIS-FACTORIAL HepG2 Assay for human Signal Transducer and Activator of Transcription 3 (STAT3) (AID 2282963); settings: HepG2, Attagene cis-factorial STAT3 reporter transcription; actives raise or lower the signal
Outline: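 Cis-factorial format: endogenous transcription factors in HepG2 drive transfected reporter units. After 24 h treatment, reporter RNA was reverse-transcribed, amplified, FAM-labelled and HpaI-digested before CE analysis; activity scored in both directions against DMSO.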

[6] = ATG_TA_CIS: Attagene CIS-FACTORIAL HepG2 Assay for human TA Basal Promoter (AID 2282964); settings: HepG2 Attagene CIS-factorial TA basal promoter reporter; actives raise or lower the signal
Outline: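 Transfected HepG2, 24 h compound exposure; RNA → RT-PCR → FAM primer extension → HpaI cut → CE fluorescence. Gain/loss-of-signal fitted against DMSO negative control. Background-control readout.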

[7] = ATG_TCF_b_cat_CIS: Attagene CIS-FACTORIAL HepG2 Assay for human T-Cell-Factor with beta-catenin (TCF/b-cat) (AID 2282965); settings: HepG2 TCF/beta-catenin cis-reporter transcription, actives raise or lower the signal
Outline: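 Endogenous transcription factor activity is captured through cis-promoter reporter constructs transiently introduced into human HepG2 liver cells. Induced reporter mRNA is measured after 24 h and fitted bidirectionally relative to DMSO.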

[8] = ATG_VDRE_CIS: Attagene CIS-FACTORIAL HepG2 Assay for human Vitamin D Receptor Element (VDRE) (AID 2282968); settings: HepG2 VDRE cis-reporter transcription, actives raise or lower the signal
Outline: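 Measures endogenous factor activity through cis-element-driven reporter transcripts in transiently transfected HepG2. Cells are treated 24 h; reporter mRNA is quantified by RT-PCR and capillary electrophoresis; fitting is bidirectional.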

[9] = target: Steroid hormone receptor ERR1 (Homo sapiens) (UniProt P11474); test: ATG_ERRa_TRANS: Attagene TRANS-FACTORIAL HepG2 Assay for human Estrogen-Related Receptor alpha (ERRa) (AID 2282971; active = hit-call score of the fitted dose curve at least 0.9, where 1 is the maximum); settings: HepG2 Attagene TRANS reporter, ERRa transactivation
Outline: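 Transfected HepG2, 24 h dosing, ERRa-Gal4 chimera driving GAL4-UAS reporter. Readout: reporter mRNA via RT-PCR plus capillary electrophoresis (fluorescence). Positive direction vs DMSO control.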

[10] = target: X-box-binding protein 1 (Homo sapiens) (UniProt P17861); test: ATG_Xbp1_CIS: Attagene CIS-FACTORIAL HepG2 Assay for human X-box Binding Protein 1 (XBP1) (AID 2282972); settings: HepG2 XBP1 cis-element reporter, Attagene multiplex; actives raise or lower the signal
Outline: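 Read-out: fluorescent reporter mRNA fragments resolved by capillary electrophoresis after RT-PCR. Human HepG2 liver cells carried transfected cis-promoter reporter units and were exposed to chemicals for 24 hours. Gain or loss of signal fitted relative to DMSO baseline.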

[11] = ATG_M_19_TRANS: Attagene TRANS-FACTORIAL HepG2 Assay for M19 Transcription Factor (Internal Marker) (AID 2282974; active = hit-call score of the fitted dose curve at least 0.9, where 1 is the maximum); settings: HepG2 Attagene TRANS-FACTORIAL M19 internal marker reporter
Outline: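 Using RT-PCR and capillary electrophoresis, reporter mRNA from transiently transfected human HepG2 cells was quantified following 24 h exposure; activity was fitted in the positive direction against DMSO.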

[12] = target: Glucocorticoid receptor (Homo sapiens) (UniProt P04150); test: ATG_GR_TRANS: Attagene TRANS-FACTORIAL HepG2 Assay for human Glucocorticoid Receptor (GR) (AID 2282978; active = hit-call score of the fitted dose curve at least 0.9, where 1 is the maximum;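 also: activators score as hits since higher reporter transcript over DMSO is fitted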); settings: HepG2 Attagene TRANS GR reporter, mRNA transcription
Outline: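 Exogenous NR-GAL4 fusion activity was assessed through induced GAL4-UAS reporter transcripts in transfected human HepG2 cells, quantified after 24 h by RT-PCR and fluorescent capillary electrophoresis with DMSO as baseline.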

[13] = ATG_PPRE_CIS: Attagene CIS-FACTORIAL HepG2 Assay for human Peroxisome Proliferator-activated Response Element (PPRE) (AID 2282958); settings: HepG2 PPRE cis-element reporter, Attagene transcription factor profiling; actives raise or lower the signal
Outline: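 Measured endpoint: PPRE-controlled reporter mRNA, detected by RT-PCR and capillary electrophoresis fluorescence, from transiently transfected HepG2 cells 24 h after dosing. Curves fitted in both directions using DMSO baseline.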

[14] = ATG_TGFb_CIS: Attagene CIS-FACTORIAL HepG2 Assay for human Transforming Growth Factor (TGF) (AID 2282967); settings: HepG2 Attagene CIS TGFb reporter, mRNA transcription; actives raise or lower the signal
Outline: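 Readout: fluorescently labeled reporter cDNA fragments resolved by capillary electrophoresis after RT-PCR. Transfected HepG2 cells dosed for 24 h; endogenous TF activity at TGFB1-linked cis element; gain or loss fitted relative to DMSO.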

[15] = target: Nuclear receptor subfamily 1 group I member 3 (Homo sapiens) (UniProt Q14994); test: ATG_CAR_TRANS: Attagene TRANS-FACTORIAL HepG2 Assay for human Constitutive Androstane Receptor (CAR) (AID 2282969; active = hit-call score of the fitted dose curve at least 0.9, where 1 is the maximum;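 also: activators raise reporter mRNA above DMSO so AC50 marks induction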); settings: HepG2 Attagene TRANS-FACTORIAL CAR reporter
Outline: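 Signal is reporter mRNA induction relative to DMSO, measured 24 h after dosing by RT-PCR with fluorescent primer extension and capillary electrophoresis. Human HepG2 liver cells carried transiently transfected chimeric NR-Gal4/GAL4-UAS reporter constructs.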

[16] = target: Estrogen receptor (Homo sapiens) (UniProt P03372); test: ATG_ERa_TRANS: Attagene TRANS-FACTORIAL HepG2 Assay for human Estrogen Receptor alpha (ERa) (AID 2282970; active = hit-call score of the fitted dose curve at least 0.9, where 1 is the maximum); settings: HepG2 Attagene TRANS ERa GAL4 reporter, mRNA
Outline: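 Reporter mRNA induction after 24 hours, detected by fluorescent RT-PCR and capillary electrophoresis, gives the read-out. Cells are HepG2 transiently transfected with GAL4-UAS reporter transcription units responding to chimeric NR-Gal4. Activity is taken as gain of signal over DMSO baseline.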

[17] = ATG_TAL_CIS: Attagene CIS-FACTORIAL HepG2 Assay for human TAL Basal Promoter (AID 2282966); settings: HepG2 Attagene cis-factorial TAL promoter reporter; actives raise or lower the signal;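 also: background control endpoint measuring basal TAL promoter reporter mRNA not a specific factor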
Outline: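 HepG2, transient MRTU transfection, 24 h compound exposure; RNA → oligo(dT) RT → PCR → 6-FAM primer extension → HpaI digest → CE fluorescence. Bidirectional curve fit vs DMSO. Background-control readout.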

[18] = ATG_GAL4_TRANS: Attagene TRANS-FACTORIAL HepG2 Assay for GAL4 (Internal Marker) (AID 2282976; active = hit-call score of the fitted dose curve at least 0.9, where 1 is the maximum); settings: HepG2 Attagene TRANS GAL4 internal marker reporter
Outline: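 RT-PCR/capillary electrophoresis readout of reporter mRNA. HepG2, transient MRTU transfection (GAL4-UAS reporters), 24 h compound exposure. Background-control endpoint, positive direction vs DMSO baseline.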

[19] = target: Androgen receptor (Homo sapiens) (UniProt P10275); test: ATG_AR_TRANS: Attagene TRANS-FACTORIAL HepG2 Assay for human Androgen Receptor (AR) (AID 2282973; active = hit-call score of the fitted dose curve at least 0.9, where 1 is the maximum); settings: HepG2 Attagene TRANS-FACTORIAL AR reporter transcription
Outline: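 Readout is reporter transcript abundance, quantified by fluorescent RT-PCR products separated on capillary electrophoresis. Human HepG2 liver cells carried transiently transfected NR-Gal4 chimera plus GAL4-UAS reporter constructs and were dosed for 24 h; activity scored upward versus DMSO.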

[20] = target: Estrogen-related receptor gamma (Homo sapiens) (UniProt P62508); test: ATG_ERRg_TRANS: Attagene TRANS-FACTORIAL HepG2 Assay for human Estrogen-Related Receptor gamma (ERRg) (AID 2282977; active = hit-call score of the fitted dose curve at least 0.9, where 1 is the maximum;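 also: hits increase reporter signal over DMSO so potencies reflect activators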); settings: HepG2 Attagene TRANS reporter, ERRg transactivation
Outline: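 Exogenous NR-Gal4 chimera activity was assessed in HepG2 cells bearing transfected GAL4-UAS reporters. After 24 h dosing, total RNA underwent RT-PCR, fluorescent primer extension and HpaI digestion before capillary electrophoresis, with gain of signal scored against DMSO.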

Measured: AC50

Glucocorticoid receptor (Homo sapiens), sequence (P04150 whole entry, looked up, the tested form may be a part): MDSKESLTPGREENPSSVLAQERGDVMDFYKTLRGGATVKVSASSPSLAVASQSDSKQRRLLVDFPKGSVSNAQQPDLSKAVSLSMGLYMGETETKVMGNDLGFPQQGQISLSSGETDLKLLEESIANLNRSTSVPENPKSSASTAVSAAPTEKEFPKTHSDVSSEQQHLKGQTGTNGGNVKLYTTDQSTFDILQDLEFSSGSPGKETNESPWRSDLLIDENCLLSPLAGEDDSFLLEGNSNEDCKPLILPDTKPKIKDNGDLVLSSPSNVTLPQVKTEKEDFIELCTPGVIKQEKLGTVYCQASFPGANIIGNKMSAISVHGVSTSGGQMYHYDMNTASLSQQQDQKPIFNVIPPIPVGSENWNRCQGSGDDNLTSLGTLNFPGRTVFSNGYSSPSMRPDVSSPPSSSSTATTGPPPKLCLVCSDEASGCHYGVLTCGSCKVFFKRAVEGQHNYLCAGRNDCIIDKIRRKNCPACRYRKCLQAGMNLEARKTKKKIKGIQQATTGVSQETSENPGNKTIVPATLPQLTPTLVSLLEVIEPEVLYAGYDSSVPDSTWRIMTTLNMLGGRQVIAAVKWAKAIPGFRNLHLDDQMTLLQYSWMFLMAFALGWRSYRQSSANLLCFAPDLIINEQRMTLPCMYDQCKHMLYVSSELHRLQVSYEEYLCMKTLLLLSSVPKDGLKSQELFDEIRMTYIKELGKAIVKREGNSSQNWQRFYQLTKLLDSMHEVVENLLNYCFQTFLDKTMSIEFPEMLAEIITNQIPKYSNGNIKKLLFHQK
Estrogen receptor (Homo sapiens), sequence (P03372 whole entry, looked up, the tested form may be a part): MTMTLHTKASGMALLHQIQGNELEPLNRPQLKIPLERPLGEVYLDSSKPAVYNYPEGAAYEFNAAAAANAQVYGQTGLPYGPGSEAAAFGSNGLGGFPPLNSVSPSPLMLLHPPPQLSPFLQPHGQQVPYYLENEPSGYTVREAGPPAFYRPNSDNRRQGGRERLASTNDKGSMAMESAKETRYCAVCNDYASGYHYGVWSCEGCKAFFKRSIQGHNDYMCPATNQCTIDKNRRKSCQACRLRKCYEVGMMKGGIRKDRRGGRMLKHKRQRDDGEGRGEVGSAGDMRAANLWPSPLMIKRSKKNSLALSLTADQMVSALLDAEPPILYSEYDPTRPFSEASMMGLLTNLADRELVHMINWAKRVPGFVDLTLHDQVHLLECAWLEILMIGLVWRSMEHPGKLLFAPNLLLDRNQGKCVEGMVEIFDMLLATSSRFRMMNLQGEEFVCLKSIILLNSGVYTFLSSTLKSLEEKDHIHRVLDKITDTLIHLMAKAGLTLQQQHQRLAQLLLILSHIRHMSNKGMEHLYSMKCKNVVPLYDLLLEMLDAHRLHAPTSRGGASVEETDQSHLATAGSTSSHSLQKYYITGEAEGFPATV
Steroid hormone receptor ERR1 (Homo sapiens), sequence (P11474 whole entry, looked up, the tested form may be a part): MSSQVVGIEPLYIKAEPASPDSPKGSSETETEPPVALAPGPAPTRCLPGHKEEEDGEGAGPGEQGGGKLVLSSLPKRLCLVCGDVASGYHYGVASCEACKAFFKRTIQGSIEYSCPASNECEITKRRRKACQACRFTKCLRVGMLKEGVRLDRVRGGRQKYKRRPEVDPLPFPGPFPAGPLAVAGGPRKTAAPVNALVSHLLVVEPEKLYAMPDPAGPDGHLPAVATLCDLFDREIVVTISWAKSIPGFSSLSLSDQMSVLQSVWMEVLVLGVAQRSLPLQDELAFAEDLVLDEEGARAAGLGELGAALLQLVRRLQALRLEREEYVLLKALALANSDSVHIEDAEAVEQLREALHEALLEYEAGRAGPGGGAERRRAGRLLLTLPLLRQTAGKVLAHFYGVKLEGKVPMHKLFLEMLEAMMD
Nuclear receptor subfamily 1 group I member 3 (Homo sapiens), sequence (Q14994 whole entry, looked up, the tested form may be a part): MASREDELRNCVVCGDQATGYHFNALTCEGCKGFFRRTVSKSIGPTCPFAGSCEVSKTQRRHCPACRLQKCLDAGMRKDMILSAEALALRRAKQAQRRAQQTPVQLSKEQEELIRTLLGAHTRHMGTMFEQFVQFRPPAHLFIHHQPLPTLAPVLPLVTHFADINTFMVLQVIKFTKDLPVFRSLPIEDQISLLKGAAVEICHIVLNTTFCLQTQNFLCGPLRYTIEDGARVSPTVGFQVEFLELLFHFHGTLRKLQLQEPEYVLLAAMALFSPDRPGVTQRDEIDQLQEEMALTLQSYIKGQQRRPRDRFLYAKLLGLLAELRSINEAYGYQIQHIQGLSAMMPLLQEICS
X-box-binding protein 1 (Homo sapiens), sequence (P17861 whole entry, looked up, the tested form may be a part): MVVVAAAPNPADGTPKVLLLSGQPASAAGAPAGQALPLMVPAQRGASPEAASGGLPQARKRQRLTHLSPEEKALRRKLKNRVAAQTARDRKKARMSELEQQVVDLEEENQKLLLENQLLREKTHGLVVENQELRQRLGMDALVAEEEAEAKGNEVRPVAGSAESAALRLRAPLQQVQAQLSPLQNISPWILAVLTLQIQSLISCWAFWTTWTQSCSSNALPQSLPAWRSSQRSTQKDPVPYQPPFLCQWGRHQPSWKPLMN
Transcription factor Sp1 (Homo sapiens), sequence (P08047 whole entry, looked up, the tested form may be a part): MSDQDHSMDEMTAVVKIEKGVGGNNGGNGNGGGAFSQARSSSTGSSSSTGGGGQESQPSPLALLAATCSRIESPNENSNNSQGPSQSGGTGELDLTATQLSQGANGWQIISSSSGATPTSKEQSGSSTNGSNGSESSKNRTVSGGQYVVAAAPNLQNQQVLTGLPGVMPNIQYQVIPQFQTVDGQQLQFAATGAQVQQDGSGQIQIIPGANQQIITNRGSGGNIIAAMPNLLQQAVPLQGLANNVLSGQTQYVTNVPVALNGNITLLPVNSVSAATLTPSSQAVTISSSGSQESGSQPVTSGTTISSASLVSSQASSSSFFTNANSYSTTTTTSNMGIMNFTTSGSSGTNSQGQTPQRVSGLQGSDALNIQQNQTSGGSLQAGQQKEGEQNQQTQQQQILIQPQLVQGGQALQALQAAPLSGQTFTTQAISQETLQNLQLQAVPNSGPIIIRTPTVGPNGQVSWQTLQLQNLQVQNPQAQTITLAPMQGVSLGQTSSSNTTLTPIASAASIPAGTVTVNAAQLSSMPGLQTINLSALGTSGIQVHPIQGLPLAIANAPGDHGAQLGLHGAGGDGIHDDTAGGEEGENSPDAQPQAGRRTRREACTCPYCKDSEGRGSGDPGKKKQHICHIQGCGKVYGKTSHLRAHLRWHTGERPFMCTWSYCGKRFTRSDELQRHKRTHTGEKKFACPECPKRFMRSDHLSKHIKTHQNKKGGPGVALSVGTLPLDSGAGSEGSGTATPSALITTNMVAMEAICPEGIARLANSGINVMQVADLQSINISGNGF
Signal transducer and activator of transcription 3 (Homo sapiens), sequence (P40763 whole entry, looked up): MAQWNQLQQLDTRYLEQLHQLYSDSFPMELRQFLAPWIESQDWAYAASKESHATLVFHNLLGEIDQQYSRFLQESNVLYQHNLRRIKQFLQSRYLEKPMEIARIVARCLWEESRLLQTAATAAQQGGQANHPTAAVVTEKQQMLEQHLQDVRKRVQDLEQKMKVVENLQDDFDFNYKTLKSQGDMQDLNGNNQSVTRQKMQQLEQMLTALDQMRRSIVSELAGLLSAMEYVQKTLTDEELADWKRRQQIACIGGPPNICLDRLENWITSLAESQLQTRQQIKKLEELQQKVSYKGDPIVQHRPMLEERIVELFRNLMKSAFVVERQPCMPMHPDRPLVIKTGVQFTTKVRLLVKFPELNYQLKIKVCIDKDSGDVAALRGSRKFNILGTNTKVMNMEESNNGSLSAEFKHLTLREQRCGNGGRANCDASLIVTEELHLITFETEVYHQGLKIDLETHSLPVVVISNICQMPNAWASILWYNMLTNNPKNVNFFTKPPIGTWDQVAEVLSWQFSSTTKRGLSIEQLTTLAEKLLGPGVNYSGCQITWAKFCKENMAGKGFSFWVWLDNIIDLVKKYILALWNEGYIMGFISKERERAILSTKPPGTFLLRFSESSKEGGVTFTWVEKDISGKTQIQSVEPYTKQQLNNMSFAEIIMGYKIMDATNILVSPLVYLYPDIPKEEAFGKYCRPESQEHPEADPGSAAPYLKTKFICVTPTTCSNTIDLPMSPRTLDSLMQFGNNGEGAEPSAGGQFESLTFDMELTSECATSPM
Estrogen-related receptor gamma (Homo sapiens), sequence (P62508 whole entry, looked up, the tested form may be a part): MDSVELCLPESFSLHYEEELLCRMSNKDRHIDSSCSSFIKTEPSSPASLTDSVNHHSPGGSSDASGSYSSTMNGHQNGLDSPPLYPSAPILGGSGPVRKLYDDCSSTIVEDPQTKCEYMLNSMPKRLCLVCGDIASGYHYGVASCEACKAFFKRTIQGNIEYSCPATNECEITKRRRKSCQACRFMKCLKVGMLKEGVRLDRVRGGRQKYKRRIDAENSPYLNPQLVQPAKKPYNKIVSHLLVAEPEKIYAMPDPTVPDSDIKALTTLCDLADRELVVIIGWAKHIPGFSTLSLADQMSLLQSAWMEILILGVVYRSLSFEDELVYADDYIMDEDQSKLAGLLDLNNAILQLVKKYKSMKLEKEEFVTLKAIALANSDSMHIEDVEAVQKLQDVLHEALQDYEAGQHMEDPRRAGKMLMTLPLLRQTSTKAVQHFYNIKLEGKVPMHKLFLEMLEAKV

C[C@]12CCC(=O)C[C@@H]1CC[C@@H]1[C@@H]2CC[C@]2(C)[C@@H](O)CC[C@@H]12
inactive: [1] | [2] | [3] | [4] | [5] | [6] | [7] | [8] | [9] | [10] | [11] | [12]
active: [1] 42.3 µM | [4] 26 µM and 23 µM | [7] 24.6 µM and 23.6 µM | [8] 33 µM and 17.9 µM and 23.4 µM

COC(=O)c1sccc1S(=O)(=O)NC(=O)Nc1nc(C)nc(OC)n1
not listed: [1] | [9] | [17] | [18] | [19] | [20]
inactive: all other assays above

CCOP(OCC)OCC
not listed: [8] | [9] | [11] | [12] | [13] | [16] | [19] | [20]
inactive: all other assays above

C[C@@H](Oc1ccc(Cl)cc1Cl)C(=O)O
not listed: [9] | [13] | [15] | [16] | [19] | [20]
inactive: all other assays above

COP(=S)(OC)Oc1ccc(Sc2ccc(OP(=S)(OC)OC)cc2)cc1
active: [1] 37.2 µM | [17] 57.7 µM | [14] 61.7 µM | [8] 9.75 µM | [10] 6.02 µM
not listed: [9] | [11] | [12] | [13] | [18] | [20]
inactive: all other assays above

C=CC#N
not listed: [12] | [13] | [15] | [19] | [20]
inactive: all other assays above

Fc1ccc(C2(Cn3cncn3)OC2c2ccccc2Cl)cc1 (configuration not stated)
active: [4] 27.3 µM | [8] 12.3 µM
not listed: [9] | [13] | [15] | [18] | [19] | [20]
inactive: all other assays above

CCOP(=O)(CN(CCO)CCO)OCC
inactive: [13] | [1] | [2] | [3] | [4] | [5] | [6] | [7] | [8] | [10]

CC1(C)Cc2cccc(O)c2O1
not listed: [9] | [11] | [12] | [13] | [15] | [19] | [20]
inactive: all other assays above

O=C(O)Cc1ccccc1
not listed: [9] | [12] | [13] | [18] | [19] | [20]
inactive: all other assays above

NC(=O)O
not listed: [1] | [12] | [13] | [17] | [19]
inactive: all other assays above

COC[C@H](C)N(C(=O)CCl)c1c(C)csc1C
active: [8] 47.3 µM
not listed: [11] | [12] | [13] | [15] | [17] | [18] | [19] | [20]
inactive: all other assays above

O=[N+]([O-])c1ccc(O)c([N+](=O)[O-])c1
not listed: [8] | [11] | [12] | [13] | [15] | [16] | [18] | [19]
inactive: all other assays above

Cn1sc(Cl)cc1=O
not listed: [9] | [11] | [12] | [13] | [15] | [17] | [19] | [20]
inactive: all other assays above
